Results: PubChem BioAssay (NCATS)
Inconclusive results are not listed. Active and inactive are the calls of the source. Unless noted, calls follow the shape of the dose curve; as a rule, active = well fitted curve in the direction sought with a large enough effect; inconclusive = small, poorly fitted or top-dose-only effect, or another doubt; inactive = no such curve, though single readings can be large; an effect the other way counts as inactive or inconclusive.

Experiments:
[1] = molecular target: Nucleoprotein (Lymphocytic choriomeningitis virus (strain Armstrong)) (UniProt P09992); test: qHTS for Inhibitors of the Functional Ribonucleoprotein Complex (vRNP) of Lymphocytic Choriomeningitis Arenaviruses (LCMV): LCMV Primary Screen - GLuc reporter signal (AID 1347086; calls by dose curve; also: % is scaled to controls: 0 for no effect and ±100 for the full control effect; nearly all actives have a fitted effect of over 70% in size)
Chain of Nucleoprotein (Lymphocytic choriomeningitis virus (strain Armstrong)) (P09992 whole entry, looked up): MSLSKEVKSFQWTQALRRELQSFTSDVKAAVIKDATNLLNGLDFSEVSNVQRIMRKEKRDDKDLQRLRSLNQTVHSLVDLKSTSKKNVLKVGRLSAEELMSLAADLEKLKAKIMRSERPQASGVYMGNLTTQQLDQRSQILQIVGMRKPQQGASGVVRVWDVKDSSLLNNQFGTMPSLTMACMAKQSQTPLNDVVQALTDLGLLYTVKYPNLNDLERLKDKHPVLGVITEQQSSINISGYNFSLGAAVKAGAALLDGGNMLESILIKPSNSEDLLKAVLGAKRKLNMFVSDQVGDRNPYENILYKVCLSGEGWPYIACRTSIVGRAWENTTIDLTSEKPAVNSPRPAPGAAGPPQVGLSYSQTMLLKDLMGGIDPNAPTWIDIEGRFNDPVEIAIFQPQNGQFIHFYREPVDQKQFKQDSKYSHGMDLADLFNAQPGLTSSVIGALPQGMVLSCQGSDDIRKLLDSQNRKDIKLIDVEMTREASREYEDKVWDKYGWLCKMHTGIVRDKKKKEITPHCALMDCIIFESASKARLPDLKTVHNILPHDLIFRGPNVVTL

[2] = Cytotoxicity counterscreen for inhibitors of SARS-CoV-2 cell entry (AID 1645845; calls by dose curve; also: nearly all actives have a fitted effect of over 50% in size)
How it was run: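 ATP-content luminescence (ATPLite 1step, 15 min RT) read after 48 h compound exposure of Expi293F cells stably expressing human ACE2; normalized to cells-only wells and media-only wells.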

[3] = system: Zika virus NS2B-NS3 protease; test: Primary screen GU AMC qHTS for Zika virus inhibitors (AID 1347154);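 also: 0% = no-inhibitor control and -100% = no-enzyme control; nearly all actives have a fitted effect of over 70% in size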
How it was run: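 Fluorogenic AMC-substrate cleavage by noncovalent NS2B-NS3 protease complex (25 nM, pH 8.0 Tris buffer with Tween 20) followed for 15 minutes at room temperature (~20% conversion). Percent inhibition from ex340/em450 signal change, fitted by 4-parameter Hill equation.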

[4] = AP1 Signaling Pathway (AID 357; active = well fitted curve in either direction with a large enough effect, not every such curve was filed as active; also: % is scaled to controls: 0 for no effect and ±100 for the full control effect)
How it was run: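 Modulation of EGF-driven AP-1 transcription was assessed with a beta-lactamase reporter in ME-180 cells. Compound and EC50 EGF were co-incubated 5 hours at 37 °C before 2.5-hour CCF4 loading at room temperature and dual-emission reading.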

[5] = molecular target: Cytochrome P450 1A2 (Homo sapiens) (UniProt P05177); test: p450-cyp1a2 (AID 410; calls by dose curve;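 also: -100% = full effect of reference inhibitor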)
How it was run: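 Read-out is luminescence from luciferin produced by CYP1A2 demethylation of Luciferin-ME (100uM, at Km). Detection reagent stopped the 60 min NADPH-dependent reaction; signals were normalized to 57 uM furafylline.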

[6] = NFAT Signaling Pathway (AID 444; active = well fitted curve in either direction with a large enough effect, not every such curve was filed as active;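 also: carbachol stimulus at about its EC50 of 1 µM final; % is scaled to controls: 0 for no effect and ±100 for the full control effect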); conditions: Jurkat NFAT-bla M1, carbachol, beta-lactamase ratio, 5 h; at 38 µM (top of the series)
How it was run: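 Read-out: CCF4 FRET ratio (460 nm/530 nm) after 1 h RT dye loading, used for %activity and AC50 from titration series. Cells: Jurkat NFAT-β-lactamase/M1 line, treated with compound plus 1 uM carbachol for 5 h, 37 °C.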

[7] = Stat Signaling Pathway (AID 446; active = well fitted curve in either direction with a large enough effect, not every such curve was filed as active;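 also: ME-180 cervical cancer cells given 40 pM IL-6 alongside compound; SIE-controlled beta-lactamase reporter measured as 460/530 nm FRET emission ratio; % is scaled to controls: 0 for no effect and ±100 for the full control effect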)
How it was run: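 Compound effects on IL-6-induced STAT reporter activity were measured in ME-180 cells. After overnight culture, cells were co-treated with 40 pM IL-6 for 5 hrs before beta-lactamase substrate loading at room temperature.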

[8] = molecular target: Glucocorticoid receptor (Homo sapiens) (UniProt P04150); test: GR-GFP Redistribution (AID 450;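 active = compounds whose dose series gives a full or clear partial fitted curve of increased nuclear translocation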; also: potency is read from the fitted curve at half-maximal effect); conditions: U2OS GR-GFP nuclear translocation, laser cytometry, 2 h
Chain of Glucocorticoid receptor (Homo sapiens) (P04150 whole entry, looked up, the tested form may be a part): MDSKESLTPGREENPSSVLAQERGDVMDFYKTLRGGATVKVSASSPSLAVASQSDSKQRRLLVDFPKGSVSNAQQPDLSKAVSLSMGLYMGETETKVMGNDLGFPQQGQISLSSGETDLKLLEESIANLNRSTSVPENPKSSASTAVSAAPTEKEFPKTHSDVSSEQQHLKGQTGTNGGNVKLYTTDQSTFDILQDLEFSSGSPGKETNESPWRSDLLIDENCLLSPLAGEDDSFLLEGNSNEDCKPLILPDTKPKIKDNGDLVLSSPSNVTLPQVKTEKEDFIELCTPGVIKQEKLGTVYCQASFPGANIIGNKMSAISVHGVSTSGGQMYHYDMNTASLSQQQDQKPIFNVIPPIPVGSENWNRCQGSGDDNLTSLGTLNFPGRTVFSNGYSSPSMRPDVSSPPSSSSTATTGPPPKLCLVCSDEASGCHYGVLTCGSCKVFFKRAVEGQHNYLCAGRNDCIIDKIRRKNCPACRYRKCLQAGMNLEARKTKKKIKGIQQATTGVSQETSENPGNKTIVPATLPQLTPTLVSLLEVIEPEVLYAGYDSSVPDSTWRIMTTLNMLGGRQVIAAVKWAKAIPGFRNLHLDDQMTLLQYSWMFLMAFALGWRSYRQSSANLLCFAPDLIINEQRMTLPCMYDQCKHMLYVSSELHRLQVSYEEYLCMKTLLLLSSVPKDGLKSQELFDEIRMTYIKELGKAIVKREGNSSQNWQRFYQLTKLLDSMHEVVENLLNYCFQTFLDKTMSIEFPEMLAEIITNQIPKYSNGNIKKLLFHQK

[9] = molecular target: Glucocorticoid receptor (Homo sapiens) (UniProt P04150); test: GR-EFC Redistribution (AID 451; calls by dose curve; also: potency is read from the fitted curve at half-maximal effect); conditions: CHO-K1 GR-EFC translocation, beta-gal luminescence, 2 h
How it was run: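 Translocation of GR-ED fusion to nuclear EA restores b-gal, read by luminescence after 1 h room-temperature detection. Engineered CHO-K1 biosensor cells, 1,000/well, exposed 2 h at 37 C to titrations up to 46 uM final.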

[10] = molecular target: 3',5'-cyclic-AMP phosphodiesterase 4B (Homo sapiens) (UniProt Q07343); test: qHTS Assay for Inhibitors of PDE-IV (AID 607; active = well fitted activation curve with a large enough effect in the main read-out, with a control signal flat, not every such curve was filed as active; also: % of control where 0% means no effect)
Chain of 3',5'-cyclic-AMP phosphodiesterase 4B (Homo sapiens) (Q07343 whole entry, looked up): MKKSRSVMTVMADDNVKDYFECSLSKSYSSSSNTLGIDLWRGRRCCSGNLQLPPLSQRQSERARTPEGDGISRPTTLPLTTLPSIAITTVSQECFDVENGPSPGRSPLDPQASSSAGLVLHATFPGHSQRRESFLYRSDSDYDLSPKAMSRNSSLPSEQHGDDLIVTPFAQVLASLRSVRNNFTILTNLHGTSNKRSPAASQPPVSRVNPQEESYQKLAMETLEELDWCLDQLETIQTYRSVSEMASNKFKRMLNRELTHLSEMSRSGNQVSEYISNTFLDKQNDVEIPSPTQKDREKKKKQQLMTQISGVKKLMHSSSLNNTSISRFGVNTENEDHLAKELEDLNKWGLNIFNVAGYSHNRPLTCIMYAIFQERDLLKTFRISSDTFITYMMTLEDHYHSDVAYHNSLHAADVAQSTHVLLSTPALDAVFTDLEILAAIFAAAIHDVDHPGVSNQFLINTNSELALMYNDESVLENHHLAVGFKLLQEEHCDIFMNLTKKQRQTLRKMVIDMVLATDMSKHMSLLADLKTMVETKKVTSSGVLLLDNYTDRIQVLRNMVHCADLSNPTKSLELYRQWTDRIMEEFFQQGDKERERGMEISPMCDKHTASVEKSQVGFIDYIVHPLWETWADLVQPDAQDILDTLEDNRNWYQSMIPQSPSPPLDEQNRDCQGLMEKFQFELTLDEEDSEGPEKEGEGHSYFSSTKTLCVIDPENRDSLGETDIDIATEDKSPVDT
How it was run: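 ACTOne HEK293 cells carry a modified cAMP-gated CNG channel and express endogenous PDE4; plated 1000 cells/well, compounds up to 22.9 uM final. Membrane-potential dye fluorescence (ex 535/em 590) was read; parental cells received 10 uM forskolin + 100 uM RO 20-1724.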

[11] = molecular target: Guanine nucleotide-binding protein G(i) subunit alpha-1 (Homo sapiens) (UniProt P63096); test: qHTS Assay for Inhibitors of RGS12 GoLoco Motif Activity (Green Fluorophore) (AID 879);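 also: 0% = labeled peptide with Gαi1 and full inhibition = labeled peptide alone without protein; negative values mean loss of peptide binding seen as reduced polarization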
Chain of Guanine nucleotide-binding protein G(i) subunit alpha-1 (Homo sapiens) (P63096 whole entry, looked up): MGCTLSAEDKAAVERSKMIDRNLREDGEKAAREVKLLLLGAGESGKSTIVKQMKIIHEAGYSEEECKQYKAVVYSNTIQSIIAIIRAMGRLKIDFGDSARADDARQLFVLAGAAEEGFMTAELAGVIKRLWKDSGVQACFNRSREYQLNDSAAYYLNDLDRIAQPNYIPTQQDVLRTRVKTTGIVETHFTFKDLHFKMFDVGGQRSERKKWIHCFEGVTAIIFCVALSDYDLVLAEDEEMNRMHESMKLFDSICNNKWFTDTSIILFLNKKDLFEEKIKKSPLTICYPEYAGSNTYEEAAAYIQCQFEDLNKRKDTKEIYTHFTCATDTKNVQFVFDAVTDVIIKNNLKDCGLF
How it was run: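 A drop in FITC polarization marked displacement of the FITC-tagged RGS12 GoLoco peptide (10 nM) from Gαi1 (50 nM). Compounds were incubated 10 min at room temperature in Tris pH 7.5 buffer containing 150 mM NaCl, 0.1 mM GDP and 0.05% NP40; unlabeled peptide titration served as control.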

[12] = molecular target: Cytochrome P450 3A4 (Homo sapiens) (UniProt P08684); test: qHTS Assay for Activators of Cytochrome P450 3A4 (AID 885); also: nearly all actives have a fitted effect of over 65% in size
How it was run: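 CYP3A4 activity: Luciferin-PPXE O-dealkylation, 25uM substrate, 200mM KPO4, RT throughout. Read-out is luciferase luminescence; higher values reflect activation.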

[13] = molecular target: Muscarinic acetylcholine receptor M1 (Rattus norvegicus) (UniProt P08482); test: qHTS Assay for Antagonists of Acetylcholine Muscarinic M1 Receptor: Kinetic Measurement of Intracellular Calcium Response (AID 943);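 also: Fluo-4 calcium signal as peak divided by basal fluorescence over 4 min; nearly all actives have a fitted effect of over 75% in size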
Chain of Muscarinic acetylcholine receptor M1 (Rattus norvegicus) (P08482 whole entry, looked up): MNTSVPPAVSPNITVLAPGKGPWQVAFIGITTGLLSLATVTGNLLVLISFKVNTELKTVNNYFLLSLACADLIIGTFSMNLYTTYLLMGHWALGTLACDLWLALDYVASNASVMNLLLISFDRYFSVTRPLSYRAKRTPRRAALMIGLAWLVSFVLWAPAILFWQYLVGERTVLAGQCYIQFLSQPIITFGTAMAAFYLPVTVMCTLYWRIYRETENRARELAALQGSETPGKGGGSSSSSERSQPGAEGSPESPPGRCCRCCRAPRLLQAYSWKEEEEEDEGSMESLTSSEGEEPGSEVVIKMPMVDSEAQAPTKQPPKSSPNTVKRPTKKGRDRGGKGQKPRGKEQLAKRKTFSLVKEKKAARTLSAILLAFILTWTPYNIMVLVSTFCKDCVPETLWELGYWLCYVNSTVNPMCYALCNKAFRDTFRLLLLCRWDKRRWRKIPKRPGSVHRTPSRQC
How it was run: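 Quantitative HTS in CHO-M1 (rat receptor) cells: 10 min compound exposure ahead of 100 nM carbachol, Fluo-4 fluorescence followed 4 min, value expressed as peak-to-basal ratio.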

[14] = molecular target: Muscarinic acetylcholine receptor M1 (Rattus norvegicus) (UniProt P08482); test: qHTS Assay for Antagonists of Acetylcholine Muscarinic M1 Receptor: Measurement of IP-One Response (AID 944); also: nearly all actives have a fitted effect of over 75% in size
How it was run: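 Antagonism was measured as loss of carbachol-driven (EC80) IP1 accumulation in CHO cells carrying rat M1, using a homogeneous IP-One TR-FRET kit read at 620 and 665 nm.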

[15] = molecular target: Pyruvate kinase (Leishmania mexicana) (UniProt Q27686); test: qHTS Validation Assay for Inhibitors of Leishmania Mexicana Pyruvate Kinase (AID 945);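 also: 0% = DMSO only neutral control wells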
How it was run: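 Purified LmPYK (E451W mutant, 0.2 nM) was incubated 1 h at room temperature with 0.5 mM PEP and 0.1 mM ADP in 50 mM imidazole pH 7.2, 50 mM KCl, 7 mM MgCl2; ATP formed was read by PKLight luminescence, normalized to DMSO wells.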

[16] = molecular target: Pyruvate kinase PKM (Homo sapiens) (UniProt P14618); test: qHTS Assay for Activators of Human Muscle Pyruvate Kinase (AID 954; active = well fitted curve in the direction sought with a large enough effect, not every such curve was filed as active;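 also: 0% = uninhibited enzyme and -100% = no enzyme or full thiadiazolimine inhibition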)
Chain of Pyruvate kinase PKM (Homo sapiens) (P14618 whole entry, looked up): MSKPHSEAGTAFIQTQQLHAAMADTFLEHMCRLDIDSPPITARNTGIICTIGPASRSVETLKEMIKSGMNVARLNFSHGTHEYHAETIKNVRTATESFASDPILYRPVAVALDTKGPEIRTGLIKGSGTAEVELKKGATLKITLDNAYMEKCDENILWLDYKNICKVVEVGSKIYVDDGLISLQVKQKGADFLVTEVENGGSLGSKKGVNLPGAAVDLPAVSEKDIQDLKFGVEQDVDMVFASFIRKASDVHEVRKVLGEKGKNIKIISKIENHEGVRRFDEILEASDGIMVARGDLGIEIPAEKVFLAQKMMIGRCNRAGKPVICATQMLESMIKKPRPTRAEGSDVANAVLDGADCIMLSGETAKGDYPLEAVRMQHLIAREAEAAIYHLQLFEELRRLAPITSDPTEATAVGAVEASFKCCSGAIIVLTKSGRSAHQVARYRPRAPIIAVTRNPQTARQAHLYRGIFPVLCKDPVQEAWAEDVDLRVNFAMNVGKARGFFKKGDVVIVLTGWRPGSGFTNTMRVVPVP
How it was run: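 A coupled luminescent readout tracked ATP made from ADP by purified PKM2. Final conditions included 0.1 nM enzyme, PEP and ADP at 0.5 and 0.1 mM, pH 7.2 imidazole buffer with BSA, and a one-hour room-temperature reaction.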

[17] = molecular target: Alpha-galactosidase (Coffea arabica) (UniProt Q42656); test: Counterscreen for Glucocerebrosidase Inhibitors: qHTS Assay for Coffee Bean alpha-Galactosidase at pH 4.5 (AID 957);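 also: plate controls were enzyme alone for no effect and no enzyme for full effect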
Chain of Alpha-galactosidase (Coffea arabica) (Q42656 whole entry, looked up): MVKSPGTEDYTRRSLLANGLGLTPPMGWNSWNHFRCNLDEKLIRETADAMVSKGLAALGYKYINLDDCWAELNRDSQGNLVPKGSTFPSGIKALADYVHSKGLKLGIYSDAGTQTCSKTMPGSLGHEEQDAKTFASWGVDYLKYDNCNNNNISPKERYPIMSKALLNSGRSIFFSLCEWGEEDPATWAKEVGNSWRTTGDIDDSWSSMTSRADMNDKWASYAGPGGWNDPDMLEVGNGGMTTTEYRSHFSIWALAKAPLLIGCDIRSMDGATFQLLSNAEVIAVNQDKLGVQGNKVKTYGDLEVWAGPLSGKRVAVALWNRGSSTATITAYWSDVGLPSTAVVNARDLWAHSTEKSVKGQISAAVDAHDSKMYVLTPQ
How it was run: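 Quantitative HTS of compounds (0.7 nM to 77 uM) against coffee bean alpha-galactosidase at pH 4.5, measuring 4-methylumbelliferone fluorescence released from 80 uM substrate.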

[18] = molecular target: Alpha-galactosidase A (Homo sapiens) (UniProt P06280); test: Counterscreen for Glucocerebrosidase Inhibitors: qHTS Assay for Human alpha-Galactosidase at pH 4.5 (AID 992); also: 0% is about no effect
Chain of Alpha-galactosidase A (Homo sapiens) (P06280 whole entry, looked up): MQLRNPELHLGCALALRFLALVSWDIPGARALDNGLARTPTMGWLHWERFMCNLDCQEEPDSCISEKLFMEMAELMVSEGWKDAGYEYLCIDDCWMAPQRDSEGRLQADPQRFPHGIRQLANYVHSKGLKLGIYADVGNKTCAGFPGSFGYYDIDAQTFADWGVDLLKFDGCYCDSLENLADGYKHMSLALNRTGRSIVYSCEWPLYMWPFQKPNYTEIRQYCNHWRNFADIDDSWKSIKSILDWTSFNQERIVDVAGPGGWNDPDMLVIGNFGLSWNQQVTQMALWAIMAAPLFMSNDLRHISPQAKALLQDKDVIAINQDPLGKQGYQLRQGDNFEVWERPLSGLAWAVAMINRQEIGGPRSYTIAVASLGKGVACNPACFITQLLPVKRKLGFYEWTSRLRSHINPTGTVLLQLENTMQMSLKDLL
How it was run: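 Citrate buffer pH 4.5, Tween-20 0.005%. Enzyme 2 nM, substrate 80 uM, 20 min RT. Stop pH 10. Fluorescence Ex 365/Em 440. AC50 by Hill fit.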

[19] = molecular target: alpha-glucosidase (Oryza sativa, rice) (UniProt Q653V4); test: Counterscreen for Glucocerebrosidase Inhibitors: qHTS Assay for Rice alpha-Glucosidase at pH 5.0 (AID 997);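 also: 0% = full activity with enzyme and -100% = basal without enzyme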
How it was run: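 Endpoint fluorogenic assay at pH 5.0: compounds (0.7 nM to 77 uM) titrated against 4 nM rice enzyme and 400 uM 4-MU-alpha-glucoside for 20 min at room temperature; NaOH/glycine stop, read ex 365/em 440 nm, Hill-fitted AC50.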

[20] = molecular target: Alpha-galactosidase (Coffea arabica) (UniProt Q42656); test: Counterscreen for Glucocerebrosidase Inhibitors: qHTS Assay for Coffee Bean alpha-Galactosidase at pH 5.9 (AID 998);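 also: plate controls were uninhibited enzyme for no effect and no-enzyme basal signal for full effect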
How it was run: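 Fluorogenic 4-MU substrate hydrolysis, 80 uM substrate and 2 nM coffee bean alpha-galactosidase, pH 5.9 citrate buffer, 20 min at room temperature, then NaOH/glycine stop. Titration 0.7 nM–77 uM, normalized to no-enzyme and enzyme controls, AC50 via Hill equation.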

Furin (Homo sapiens) = Furin (Homo sapiens) (UniProt P09958); test: Furin counterscreen qHTS for Zika virus inhibitors (AID 1347149);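 also: purified recombinant full-length human furin enzyme at 5 nM; fluorescence gain from furin cutting a BOC-RVRR-AMC peptide substrate over 15 min; top concentration of the series differs between compounds; plate controls were no-inhibitor control for no effect and no-enzyme control for full effect; nearly all actives have a fitted effect of over 70% in size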
Chain of Furin (Homo sapiens) (P09958 whole entry, looked up): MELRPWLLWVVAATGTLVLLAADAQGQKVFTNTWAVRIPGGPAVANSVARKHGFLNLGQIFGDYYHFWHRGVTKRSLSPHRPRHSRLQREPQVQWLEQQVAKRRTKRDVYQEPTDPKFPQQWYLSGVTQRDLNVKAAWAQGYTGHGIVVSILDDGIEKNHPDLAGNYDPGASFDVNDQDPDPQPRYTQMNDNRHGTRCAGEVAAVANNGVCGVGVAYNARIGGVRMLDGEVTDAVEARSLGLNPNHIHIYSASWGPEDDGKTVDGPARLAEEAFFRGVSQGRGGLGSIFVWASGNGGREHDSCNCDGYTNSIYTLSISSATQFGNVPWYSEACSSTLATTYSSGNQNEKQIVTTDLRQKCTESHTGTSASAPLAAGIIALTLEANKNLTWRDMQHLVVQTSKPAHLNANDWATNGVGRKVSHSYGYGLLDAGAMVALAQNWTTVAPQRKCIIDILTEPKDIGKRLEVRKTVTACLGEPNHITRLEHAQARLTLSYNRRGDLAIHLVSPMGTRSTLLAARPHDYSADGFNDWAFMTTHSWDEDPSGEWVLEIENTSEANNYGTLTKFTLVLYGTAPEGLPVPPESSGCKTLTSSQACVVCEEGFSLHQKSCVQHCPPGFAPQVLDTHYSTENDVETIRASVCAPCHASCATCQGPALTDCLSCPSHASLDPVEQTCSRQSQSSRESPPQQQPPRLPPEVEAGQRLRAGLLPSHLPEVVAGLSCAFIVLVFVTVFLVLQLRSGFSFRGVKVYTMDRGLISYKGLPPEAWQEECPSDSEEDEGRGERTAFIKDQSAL
How it was run: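 Counterscreen measures cleavage of 2 microM BOC-RVRR-AMC, below its ~15 microM Km, by 5 nM full-length human furin at pH 7.0 after a 15-min compound preincubation. Inhibition derives from the 15-min fluorescence increase at 37C.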

[21] = system: Zika virus NS2B-NS3 protease (linked construct); test: Confirmatory screen NINDS AMC qHTS for Zika virus inhibitors (AID 1347152);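 also: AMC fluorescence gain from cleaved Bz-Nle-KRR-AMC substrate over 15 min; top concentration of the series differs between compounds; 0% = no-inhibitor control and -100% = no-enzyme control; nearly all actives have a fitted effect of over 70% in size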
How it was run: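 Linked NS2B-NS3 protease, 1 nM, in 10 mM Tris-HCl pH 8.0, 0.01% Tween 20; compounds preincubated 15 min at room temperature. Nle-KRR-AMC 10 microM (Km 18.3 µM); 15-min fluorescence change (340/450 nm) fitted to 4-parameter Hill.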

[22] = system: Zika virus NS2B-NS3 protease (unlinked complex); test: Confirmatory screen GU AMC qHTS for Zika virus inhibitors (AID 1347153)
How it was run: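 Noncovalent NS2B hydrophilic domain/NS3 protease complex (25 nM) in 10 mM Tris-HCl pH 8.0, 0.01% Tween 20 was preincubated 15 min at room temperature with compounds. Then 10 µM AMC substrate (Km 18.3 µM) was added; fluorescence was read over 15 min and fitted to a 4-parameter Hill equation.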

[23] = Confirmatory screen NINDS Rhodamine qHTS for Zika virus inhibitors (AID 1347161);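 also: purified Zika NS2B-NS3 protease with linked NS2B cofactor domain and Rhodamine110 peptide substrate; plate controls were no-inhibitor control for no effect and no-enzyme control for full effect; nearly all actives have a fitted effect of over 60% in size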
How it was run: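 Kinetic fluorescence (Ex 480 nm, Em 540 nm) over 15 min with 1.5 microM Rhodamine110 peptide and 25 nM linked protease.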

[24] = Vero cells viability qHTS for Zika virus inhibitors (AID 1347167); also: % is scaled to controls: 0 for no effect and ±100 for the full control effect
How it was run: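 Luminescent ATP readout (CellTiter Glo) after 30 min at 37 degrees C gives viability; cells in DMEM + 4% FBS were treated 24 to 48 hours with compound, following overnight attachment.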

[25] = Tertiary RLuc qRT-PCR qHTS assay for Zika virus inhibitors (AID 1347169); also: top concentration of the series differs between compounds; % is scaled to controls: 0 for no effect and ±100 for the full control effect; nearly all actives have a fitted effect of over 55% in size
How it was run: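 Vero cells (1,000/well) infected with recombinant ZIKV-RLuc (Cambodian) at MOI 1-2 after compound addition, 48-72 hrs at 37 degrees C. Live-cell Renilla luciferase substrate added; luminescence read after 1-1.5 hrs.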

[26] = Primary qHTS for small molecule stabilizers of the endoplasmic reticulum resident proteome: Secreted ER Calcium Modulated Protein (SERCaMP) assay (AID 1508630); also: % is scaled to controls: 0 for no effect and ±100 for the full control effect
How it was run: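 The SH-SY5Y reporter protocol was run at 3 concentrations up to 38.3 uM (primary) or 11 concentrations (follow-up): 16 h compound, 100 nM thapsigargin for 4 h, then extracellular luciferase luminescence.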

COc1ccc(Cn2ccc3ccc(C(=O)NO)cc32)cc1
inactive: Potency [1] | Potency [2]

Cc1ccc2c(c1)Cc1c(C(=O)NN3CCCCC3)nn(-c3ccc(Cl)cc3Cl)c1-2
inactive: Potency [3]

CN(C(=O)Cc1ccc(Cl)c(Cl)c1)[C@@H](CN1CCCC1)c1cccc(OCC(=O)O)c1
inactive: outcome [4] | Potency [5] | activity change, negative = inhibition [6] 9.54% | outcome [7] | Potency [8] > 46 µM | Potency [9] > 46 µM | Potency [10] | outcome [11] | Potency [12] | Potency [13] | Potency [14] | outcome [15] | outcome [16] | outcome [17] | outcome [18] | outcome [19] | outcome [20] | Potency (Furin (Homo sapiens)) | Potency [21] | Potency [22] | Potency [23] | Potency [24] | Potency [25] | Potency [26]

CC(C(=O)OC1CC2CCC(C1)N2C)c1ccc(Br)cc1 (stereo not drawn)
inactive: Potency [3]

c1ccc2sc(C3(NCC4CC4)CCCCC3)cc2c1
inactive: Potency [3]

COC[C@H]([C@@H](O)[C@@H](O)C(=O)NCC[C@@H](C)c1nc(/C=C/C[C@H]2OC3(C[C@H](O)[C@H]2C)OC([C@@H](C[C@@H](O)[C@@H](C)[C@@H](O)[C@@H](C)/C=C(C)/C(C)=C/C=C/C(C)=C\C#N)OC)[C@@H](OP(=O)(O)O)C3(C)C)co1)N(C)C (stereo partly drawn)
inactive: activity change, negative = inhibition [3] 9.25% [at 4.99 µM]

COc1cc2c(cc1OCC1CCCC1)N([S+](=O)([O-])c1ccc(Oc3ccccc3)cc1)CC21CCN(CC(=O)O)CC1
inactive: Potency (Furin (Homo sapiens)) | Potency [21] | Potency [22]
